A selection: hits, their analogues and other compounds. The true share with any hit is near 4.2%.
MCF10A rereplic – inducers of DNA re-replication in MCF 10A breast cells; MCF 10A DNA re-replication, Hoechst nuclear intensity, 48 h; Potency, µM (doses to about 46.1 µM), usual class: activators; 350,000 tested, 2.9% active; AID 624296; note: nearly all actives have a fitted effect of over 50% in size
SW480 rerep – DNA re-replication induction in SW480 cells; Potency, µM (highest dose often 46.1 µM), hits mostly activators; 340,000 tested, 1.8% active; SW480 DNA re-replication, Hoechst DNA content imaging, 48 h; note: nearly all actives have a fitted effect of over 55% in size
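Image-based DNA-content assay: after two days of treatment, nuclei were labelled with the DNA dye Hoechst and imaged, and hits were compounds raising the count of nuclei showing high fluorescence intensity.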
a7 integrin act – activators of alpha7 integrin expression for muscular dystrophy; alpha7betagal myoblasts, beta-gal FDG fluorescence, 48 h; Potency, µM (highest dose often 38.3 µM), actives largely listed as activators; 350,000 tested, 0.064% active; AID 624291; note: nearly all actives have a fitted effect of over 60% in size
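Alpha7betagal+/- myoblasts (passage 13) were plated 16-24 hr, then exposed to compounds (1:260 dilution of DMSO stock) for 48 hours at 37C. After MPER lysis, β-galactosidase reporter activity was read as FDG fluorescence (ex 480/em 540) after 30 minutes.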
A-T KAP1 phos – potential ataxia-telangiectasia treatment. F2112 A-T fibroblasts, KAP-1 phosphorylation AlphaLISA; neocarzinostatin DNA damage 30 min before lysis. AID 485349. Potency, µM (titrated, usually from 57.5 µM), most hits filed as activators. 320,000 tested, 0.19% active; note: nearly all actives have a fitted effect of over 45% in size
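hTERT-immortalized A-T patient fibroblasts (F2112), 500 cells/well in OPTI-MEM, 1% FBS, got compounds for 60 min, then NCS for 30 min at 37C. Lysates were then assayed for phospho-KAP-1 by AlphaLISA (anti-pKAP1 donor, anti-KAP1 acceptor beads), 6 hr at 25C.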
Mito fusion act – inhibitors of mitochondrial division or activators of mitochondrial fusion. Potency, µM (top dose mostly 46.1 µM), usual class: activators. 320,000 tested, 0.23% active. S. cerevisiae fusion-defective mutant growth rescue, CellTiterGlo 48 h; note: nearly all actives have a fitted effect of over 45% in size
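S. cerevisiae fusion-defective temperature-sensitive mutants (e.g. fzo1-1, mgm1-5) grown 48 h at 37C in YPEG (ethanol/glycerol non-fermentable) medium with 23 nl compound per well; growth rescue read as CellTiterGlo luminescence.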
Each line names hits and unclear results; the compound was inactive in the other large screens. Calls come from the whole dose curve; as a rule, active = well fitted activation curve with a large enough effect; inconclusive = small, poorly fitted or top-dose-only effect; inactive = no such curve, though single readings can be large or run the other way.

CCOC(=O)NC(=O)CSc1nnnn1-c1ccc(Cl)cc1	MCF10A rereplic 1.84µM, SW480 rerep 5.17µM
COc1cc(C(=S)N2CCCC2)cc(OC)c1OC	MCF10A rereplic 3.66µM
COCCNC(=O)/C(C#N)=C/c1c(N2CCN(c3ccccc3)CC2)nc2ccccn2c1=O	none
CC[n+]1c(C)cc2c(sc3ccccc32)c1C	none
O=C(Nc1ccccc1)c1cccc(S(=O)(=O)Nc2cccc(F)c2)c1	none (no result: MCF10A rereplic, SW480 rerep, a7 integrin act, A-T KAP1 phos)
CCCCCOc1ccc(NC(=O)C(=O)NCC2CCCN2CC)cc1 (stereo not drawn)	MCF10A rereplic 14.6µM
CN(C)CCCN(Cc1cc2cc3c(cc2[nH]c1=O)OCO3)C(=S)Nc1cccc(Cl)c1	MCF10A rereplic 15.8µM, SW480 rerep inconclusive
C=CCn1c(=O)c2ccccc2n2c(SCc3nnc(-c4ccccc4Br)o3)nnc12	MCF10A rereplic 23µM (no result: A-T KAP1 phos)
COc1ccc(NC(=O)c2cccc(N3C(=O)c4ccc(C(=O)Nc5ccc(OC)c(O)c5)cc4C3=O)c2)cc1O	MCF10A rereplic inconclusive, a7 integrin act 4.47µM
COC(=O)C1CSC(c2ccc(Cl)cc2)N1C(=O)c1ccccc1 (stereo not drawn)	none
Cc1ccc(C)c(OCC(=O)N(Cc2ccccc2)c2c(N)n(Cc3ccccc3)c(=O)[nH]c2=O)c1	none (no result: A-T KAP1 phos, Mito fusion act)
O=C1/C(=C/c2ccccc2O)SC(=S)N1Cc1cccnc1	MCF10A rereplic 6.5µM, SW480 rerep inconclusive
CNC(=O)c1ccc(CN(C)C(=O)c2cccc(S(=O)(=O)N3CCc4ccccc4C3)c2)cc1	none (no result: MCF10A rereplic, SW480 rerep, A-T KAP1 phos, Mito fusion act)
COc1cccc(C2c3cc4c(cc3OC(NNC(N)=O)C2C)OCO4)c1O (stereo not drawn)	MCF10A rereplic 3.3µM, SW480 rerep 8.2µM (no result: A-T KAP1 phos, Mito fusion act)
COC(=O)c1cc(COc2ccc3oc(C)c(C(=O)OC)c3c2)c(C)o1	MCF10A rereplic 15µM, SW480 rerep 18µM
CC(C)N(C(=O)COC(=O)c1cccc(C(=O)OCC(=O)N(C(C)C)C(C)C)n1)C(C)C	none
Cc1cc(NC(=O)CCN2CCN(C)CC2)ccc1Br	none
OC(COc1ccc(F)cc1Cl)CN1CCC(Cc2ccccc2)CC1 (stereo not drawn)	SW480 rerep inconclusive, A-T KAP1 phos 3.5µM
COC(=O)C1=C(C)Nc2sc(C(N)=O)c(N)c2C1c1ccncc1 (stereo not drawn)	MCF10A rereplic inconclusive, SW480 rerep 23µM (no result: Mito fusion act)
O=C(NC(=S)Nc1cc(S(=O)(=O)N2CCOCC2)ccc1N1CCOCC1)C1CCCC1	none (no result: MCF10A rereplic, SW480 rerep, a7 integrin act)
CNC(=S)N(CCO)Cc1cc2cc3c(cc2[nH]c1=O)OCCO3	A-T KAP1 phos 2.82µM
Clc1ccc(/C=C/c2ncc3ccccn23)cc1	MCF10A rereplic 18µM, SW480 rerep 23µM
O=c1[nH]c(-c2ccccn2)nc2sc(-c3ccccc3)cc12	MCF10A rereplic 1.3µM, SW480 rerep 6.5µM
CC1(C)Cc2c(C#N)c(NCCN3CCOCC3)nc(-c3ccccc3)c2CO1	SW480 rerep 7.3µM
Cc1cccn2c(=O)cc(CSc3nnc(NC(=O)COc4ccccc4)s3)nc12	none (no result: MCF10A rereplic, SW480 rerep, a7 integrin act)
COc1ccc(C(=O)NNC(=O)CCn2nnc(-c3ccc(Cl)cc3)n2)cc1OC	SW480 rerep inconclusive
CCOC(=O)c1c(CCl)nc2ccccc2c1-c1ccccc1	MCF10A rereplic inconclusive, SW480 rerep inconclusive
O=P(O)(O)C(O)(Cc1cccnc1)P(=O)(O)O	none (no result: a7 integrin act, A-T KAP1 phos, Mito fusion act)
O=c1[nH]c2ccccc2nc1C(F)(F)F	SW480 rerep inconclusive
Cc1ccccc1NC(=O)c1[nH]cnc1C(=O)NN	none
CC(C1CC2CCC1C2)n1c(COc2ccccc2F)nnc1SCC(N)=O (stereo not drawn)	MCF10A rereplic inconclusive
COc1cccc(S(=O)(=O)N(C)C[C@@H]2OCc3cn(nn3)CCCC(=O)N([C@H](C)CO)C[C@H]2C)c1	none (no result: MCF10A rereplic, SW480 rerep, A-T KAP1 phos, Mito fusion act)
COc1ccc2c(c1)C(=O)[C@H](O)[C@@H](c1ccc(OC)c(Br)c1)O2	MCF10A rereplic inconclusive, SW480 rerep 4.1µM
Cc1cc(C)c2c(N)c(C(=O)NN)sc2n1	MCF10A rereplic inconclusive, SW480 rerep inconclusive, A-T KAP1 phos 18µM
COCCn1c(-c2cccs2)nc2nc3ccccc3nc21	MCF10A rereplic inconclusive, SW480 rerep 7.3µM
CCN(CC)CCNC(=O)c1cc2c(-c3ccc(Cl)cc3)nn(C)c2s1	SW480 rerep inconclusive
COc1ccc(CN2CCN(Cc3csc(C(C)=O)c3)CC2CCO)c(C)c1C (stereo not drawn)	none
